HT1080NT lethal = kills 2HG-producing HT-1080-NT fibrosarcoma cells. hit rate 1.6% among 360,000. HT-1080-NT fibrosarcoma viability, CellTiter-Glo ATP luminescence, 48 h. Potency, µM (highest dose often 46.1 µM), without a hit: top-dose activity, negative = less viability, most hits filed as cytotoxic;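 also: NT is the 2HG producing partner of a matched IDH1 knockdown line; 0% = DMSO-treated cells and -100% = media-only wells without cells; nearly all actives have a fitted effect of over 55% in size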
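Viability by CellTiter-Glo luminescence after 48 h compound exposure at 37C of HT-1080-NT cells (750/well, RPMI, 5% FBS). % activity scaled between DMSO wells and medium-only wells, then curve-fitted and categorized by curve class.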
KB-3-1 tox = kills parental KB-3-1 adenocarcinoma cells; KB-3-1 viability, CellTiter-Glo ATP luminescence, 72 h; Potency, µM (titrated, usually from 46.1 µM), actives largely listed as cytotoxic; hit rate 1.4% among 400,000; AID 1347075; also: % is scaled to controls: 0 for no effect and ±100 for the full control effect; nearly all actives have a fitted effect of over 60% in size
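Using CellTiter-Glo luminescence, growth of non-resistant KB-3-1 adenocarcinoma cells is assessed 72 h after pin-tool compound addition at 37 °C. Normalized responses across the concentration series yield fitted curves.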
HT1080 IDH1KD tx = HT-1080 IDH1 knockdown cell toxicity (counter line). Potency, µM (top dose mostly 46.1 µM), without a hit: at the top dose activity, negative = toxicity, actives largely listed as cytotoxic. AID 686971. HT-1080 IDH1 knockdown viability, ATP luminescence, 48 h. hit rate 2% among 360,000;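 also: 0% = DMSO wells and -100% = cell-free medium wells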
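HT-1080-IDH1KD cells (IDH1 knocked down), 750/well in RPMI with 5% FBS, treated with compound 48 h at 37 degrees C. Viability by CellTiter-Glo luminescence, normalised to DMSO and no-cell wells; concentration-response curves classed.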
KB-V1 MDR tox = kills drug-selected multidrug resistant KB-V1 cells. AID 1347076. KB-V1 MDR cells viability, CellTiter-Glo, 72 h. Potency, µM (doses to about 46.1 µM), most hits filed as cytotoxic. hit rate 3.4% among 400,000; also: % is scaled to controls: 0 for no effect and ±100 for the full control effect; nearly all actives have a fitted effect of over 60% in size
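KB-V1 MDR subline cells in DMEM (phenol-red free, 10% FBS) exposed to compounds in qHTS concentration series for 72 h at 37 degrees C. Viability read by CellTiter-Glo luminescence; concentration-effect curves fitted after normalization and correction.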
ATXN2 expr inh = inhibitors of ATXN2 expression; HEK-293 ATXN2-luciferase reporter, luminescence, 24 h; Potency, µM (doses to about 57 µM), for the others: at the top dose activity change, negative = inhibition, usual class: inhibitors; hit rate 0.72% among 360,000; AID 1745845; also: % is scaled to controls: 0 for no effect and ±100 for the full control effect; nearly all actives have a fitted effect of over 55% in size
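ATXN2-luciferase reporter cells (luciferase flanked by upstream and downstream ATXN2 gene portions) were treated 24 h at 37 °C with compounds at up to 57 uM. SteadyGlo luminescence gave expression; GF-AFC fluorescence gave viability.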
ATXN viability = reduces viability in counter-screen for ATXN expression inhibitors | S2 cells (HEK-293 line with an ATXN2-luciferase reporter) viability, CellTiter-Fluor protease fluorescence, 24 h | Potency, µM (highest dose often 56.7 µM), most hits filed as cytotoxic | hit rate 0.49% among 400,000; also: nearly all actives have a fitted effect of over 40% in size
* = called active by the depositor. The list is not random: actives were taken first. Their share in the collection is about 6.2%. Calls follow the shape of the dose curve; as a rule, active = well fitted curve in the direction sought with a large enough effect; inconclusive = small, poorly fitted or top-dose-only effect, or another doubt; inactive = no such curve, though single readings can be large; an effect the other way counts as inactive or inconclusive. Potency is read from the fitted curve at half-maximal effect.

For Cc1ccc(S(=O)(=O)N2CCN(c3nc(-c4ccc(C)s4)nc4ccccc34)CC2)cc1 the results were HT1080NT lethal 1.0% and HT1080 IDH1KD tx 16.1%.
CC(=O)c1sc2nc(CSc3nnnn3-c3ccccc3)[nH]c(=O)c2c1C was read as HT1080NT lethal -4.0%, KB-3-1 tox inactive, HT1080 IDH1KD tx -0.2%, KB-V1 MDR tox inactive, ATXN2 expr inh 4.0% and ATXN viability inactive.
`Cc1cccc2cc(CN(Cc3ccco3)C(=O)Nc3cccc(C#N)c3)c(Cl)nc12` gave HT1080NT lethal inconclusive, KB-3-1 tox inactive, HT1080 IDH1KD tx 11.2µM*, KB-V1 MDR tox 11.6µM*, ATXN2 expr inh -4.4% and ATXN viability inactive.
COC1=C(Nc2ccc(O)cc2)C(=O)c2ccccc2C1=O was read as HT1080NT lethal 10.3µM*, KB-3-1 tox inconclusive, HT1080 IDH1KD tx 23.1µM*, KB-V1 MDR tox inconclusive, ATXN2 expr inh -16.9% and ATXN viability inconclusive.
For COC(=O)c1ccccc1NC(=O)CCCS(=O)(=O)c1nc(-c2ccccc2OC)cc(C(F)(F)F)n1 the results were KB-3-1 tox inactive, KB-V1 MDR tox inactive, ATXN2 expr inh 6.5% and ATXN viability inactive.
For CC(C)c1ccc(CNc2nc(-c3ccco3)nn2S(=O)(=O)c2ccc(F)cc2)cc1 the results were KB-3-1 tox inconclusive, KB-V1 MDR tox inactive, ATXN2 expr inh -10.7% and ATXN viability inconclusive.
CCCn1c(NC(=O)c2ccc(C)cc2)nc2ccccc21 was read as HT1080NT lethal -4.6%, KB-3-1 tox inconclusive, HT1080 IDH1KD tx -10.3%, KB-V1 MDR tox inconclusive, ATXN2 expr inh 11.4% and ATXN viability inactive.
`O=C(O)c1ccccc1C(=O)Nc1ccccc1` gave HT1080NT lethal 10.1%, KB-3-1 tox inactive, HT1080 IDH1KD tx 1.2%, KB-V1 MDR tox inactive, ATXN2 expr inh 2.5% and ATXN viability inactive.
`Cc1ccc(-n2cnc3c(=O)[nH]cnc32)cc1` gave HT1080NT lethal 0.5%, KB-3-1 tox inconclusive, HT1080 IDH1KD tx 10.9%, KB-V1 MDR tox 9.2µM*, ATXN2 expr inh 1.3% and ATXN viability inactive.
`COC(=O)c1c(OCc2ccccc2)cc(=O)n2c1CCN(Cc1cccc(C)n1)CC2` gave ATXN viability inactive.
FC(F)Oc1ccc(-c2c[n+]3c(n2-c2ccccc2)CCCCC3)cc1 was read as HT1080NT lethal inconclusive, KB-3-1 tox inconclusive, HT1080 IDH1KD tx inconclusive, KB-V1 MDR tox inactive and ATXN viability inactive.
`COc1ccc(OC)c(CCNC(=O)c2cnn(-c3ccccc3Cl)c2C2CCN(C(=O)OC(C)(C)C)CC2)c1` gave KB-3-1 tox inactive and KB-V1 MDR tox inactive.
CCCCCCCn1c(=N)n(CC(O)c2ccco2)c2ccccc21 (stereo not given) was read as HT1080NT lethal 16.4µM*, KB-3-1 tox inactive, HT1080 IDH1KD tx 23.1µM*, KB-V1 MDR tox inconclusive, ATXN2 expr inh inconclusive and ATXN viability inactive.
CCCC[C@@H]1Cc2[nH][nH]c(=O)c2[C@H](c2cccc3ccccc23)O1 was read as HT1080NT lethal inconclusive, KB-3-1 tox inactive, HT1080 IDH1KD tx 25.9µM*, KB-V1 MDR tox inactive, ATXN2 expr inh -12.0% and ATXN viability inactive.
Screening Cc1c(C=O)c(C=O)c(C)n1Cc1ccccc1 returned HT1080NT lethal 8.2µM*, KB-3-1 tox inconclusive, HT1080 IDH1KD tx 4.11µM*, KB-V1 MDR tox inconclusive and ATXN2 expr inh inconclusive.
For CCOC(=O)C(=CNc1ccccc1C)C(=O)OCC the results were HT1080NT lethal 5.6%, KB-3-1 tox inactive, HT1080 IDH1KD tx -7.9%, KB-V1 MDR tox inconclusive, ATXN2 expr inh -9.3% and ATXN viability inactive.
`Cc1ccccc1Nc1nc(N)nc(COC(=O)c2cccn2C)n1` gave HT1080NT lethal -1.0%, KB-3-1 tox inactive, HT1080 IDH1KD tx -8.2%, KB-V1 MDR tox inactive, ATXN2 expr inh 45.5% and ATXN viability inactive.

Source: PubChem (National Center for Advancing Translational Sciences (NCATS))
